Each structure is given as a SMILES string. Inconclusive results are not listed. Values without a mark were called inactive. Calls of active or inactive are those of the source. Calls come from the whole dose curve; as a rule, active = well fitted cell-killing curve with a large enough effect in the repeat runs; inconclusive = weak or mixed curves, or effect the other way; inactive = flat fitted curve, though single readings scatter.
% is set by controls: 0 for no effect and ±100 for the full control effect; potency is the fitted concentration of half-maximal effect.

The assay in a line: qHTS RealTime-Glo MT Cell Viability Assay in HepG2 cells - 0 hour (AID 1224889). Note: nearly all actives have a fitted effect of over 50% in size. The following applies: RealTime-Glo luminescence; series mostly up to 76.8 µM; activity change, negative = cytotoxicity: at the top concentration. An excerpt: U.S. Tox21 Program National Center for Advancing Translational Sciences [NCATS] NIH Chemical Genomics Center [NCGC] U.S. Environmental Protection Agency [EPA] National Institutes of Environmental Health Sciences [NIEHS] National Toxicology Program [NTP] U.S. Food and Drug Administration [FDA] Tox21 Assay Overview: Measure of cell viability is critical in the cell-base assay. Analysis of cell viability is necessary for the characterization of cell responses to cytotoxic drugs and environmental stress. A RealTime-Glo MT Cell Viability Assay to monitor cell viability in real time of continues cell culture during 40 hours of compound treatment was used to screen Tox21 10K library compounds in HepG2 cells. The RealTime-Glo MT Cell Viability Assay is a nonlytic, homogeneous, bioluminescent method to measure cell viability in real time using a simple, plate-based method. The assay involves adding NanoLuc luciferase and a cell-permeant prosubstrate to cells in culture. Viable cells reduce the proprietary prosubstrate to generate a substrate for NanoLuc luciferase. This substrate diffuses from cells into the surrounding culture medium, where it is rapidly used by the NanoLuc Enzyme to produce a luminescent signal. The signal correlates with the number of viable cells, making the assay well suited for cytotoxicity studies.
Tox21 Assay Protocol Summary: The mixture of HepG2 cell suspension and reagents were dispensed at 600cells/6 ul/well in 1536-well tissue culture treated black solid bottom plates using a Multidrop dispenser. After the assay plates were incubated at a 37 C/5% CO2 incubator for 5 hours, 23 nL of compounds dissolved in DMSO, positive and negative controls was transferred to the assay plate by a pintool work station. The plates were incubated at 37 C for 40 hours. The luminescence intensity were measured at 0h, 8h, 16h, 24h, 32h and 40h time points using ViewLux plate reader during compound treatment.
Background: qHTS replaces the single test concentration by a dilution series.
`CCCCCCCCCCCCCCCC[N+](C)(C)CCN(Cc1ccc(OC)cc1)c1ncccn1`: the “activity change, negative = cytotoxicity” value was 15% [at 35.3 µM].

Turning to `Cc1cc(=O)oc2cc(N(C)C)ccc12`, the “activity change, negative = cytotoxicity” value was -21.4%.

Turning to `CCN(C(=O)c1cc(C)cc(OC[C@H](C)Nc2ccncc2)c1)C(C)C`, the “activity change, negative = cytotoxicity” value was 9.34% [at 35.3 µM].

Consider `O=c1cccccc1O`, for which the “activity change, negative = cytotoxicity” value was 5%.

As to `NC(=O)NS(=O)(=O)c1ccc(N)cc1`, the “activity change, negative = cytotoxicity” value is 4.15% [at 35.3 µM].

`Clc1ccc(C(Cn2ccnc2)OCc2ccc(Sc3ccccc3)cc2)c(Cl)c1` (stereo not given): the “activity change, negative = cytotoxicity” value is 0.337% [at 35.3 µM].

Turning to `O=C(c1ccc(O)cc1O)c1ccc(O)cc1O`, the Potency entry is “inactive”.

With `N#CC1(c2ccc(F)cc2)CCC(=O)CC1`, the “activity change, negative = cytotoxicity” value was -0.891% [at 35.3 µM].

With `C=CC(=O)OCCn1c(=O)n(CCOC(=O)C=C)c(=O)n(CCOC(=O)C=C)c1=O`, the “activity change, negative = cytotoxicity” value was 5.58%.

As to `O=C(c1ccc(F)cc1)C1CCN(CCn2c(=O)[nH]c3ccccc3c2=O)CC1`, the “activity change, negative = cytotoxicity” value was -1.81% [at 35.3 µM].

`O=C(O)c1ccc(Cl)c(Cl)c1`: the “activity change, negative = cytotoxicity” value is -0.944%.

For `C[C@H]1[C@H]2CC[C@H]3[C@@H]4CC=C5C[C@@H](N(C)C)CC[C@]5(C)[C@H]4CC[C@]23CN1C`, the “activity change, negative = cytotoxicity” value is -0.276% [at 35.3 µM].

As to `C[n+]1ccn(Cc2ccccc2)c1`, the “activity change, negative = cytotoxicity” value was 5.53%.

As for `CCN(CCC#N)c1ccc(N=Nc2c(Cl)cc([N+](=O)[O-])cc2Cl)cc1`, the “activity change, negative = cytotoxicity” value is -13.2%.

For the compound `CNC(=O)c1ccccc1`, the “activity change, negative = cytotoxicity” value was 8.38%.

Regarding `CC(C)(C)c1ccc(C(=O)CCCN2CCC(OC(c3ccccc3)c3ccccc3)CC2)cc1`, the “activity change, negative = cytotoxicity” value was 19.7% [at 35.3 µM].

In the case of `CC/C(=C(\c1ccc(O)cc1)c1ccc(OCCN(C)C)cc1)c1ccccc1`, the “activity change, negative = cytotoxicity” value was -5.74%.

On to `CC(C)OC(=O)c1cc2c(OCC(O)CNC(C)(C)C)cccc2[nH]1` (stereo not given), for which the “activity change, negative = cytotoxicity” value was 10.4% [at 35.3 µM].

For the compound `CC(=O)OCC(C)OC(C)=O` (stereo not given), the “activity change, negative = cytotoxicity” value was -0.939%.

As to `O=C1CCCc2c1cc1ccc3cccc4ccc2c1c34`, the “activity change, negative = cytotoxicity” value is 13.8%.

In the case of `Cc1cc(C2CCCCC2)n(O)c(=O)c1`, the “activity change, negative = cytotoxicity” value is 1.48% [at 35.3 µM].

As for `C[C@]12CCC(=O)C=C1CC[C@@H]1[C@@H]2[C@@H](O)C[C@@]2(C)[C@H]1CC[C@]2(O)C(=O)COC(=O)CCC(=O)O`, the Potency was 3.38 µM (active).

With `CC1=C(C(=O)OC(C)C)C(c2cccc([N+](=O)[O-])c2)C(C(=O)OC2CN(C(c3ccccc3)c3ccccc3)C2)=C(N)N1` (stereo not given), the “activity change, negative = cytotoxicity” value is -2.41% [at 35.3 µM].

For the compound `CN(C/C=C/C#CC(C)(C)C)Cc1cccc2ccccc12`, the “activity change, negative = cytotoxicity” value was -3.11% [at 35.3 µM].

In the case of `CCc1cc(Cc2cc(CC)cc(C(C)(C)C)c2O)c(O)c(C(C)(C)C)c1`, the “activity change, negative = cytotoxicity” value was 4.82%.

As to `CSc1cnc(C)cn1`, the “activity change, negative = cytotoxicity” value was 7.84% [at 200 µM].

For the compound `Cc1cc(O)c(C(C)(C)C)cc1C(C)(C)C`, the “activity change, negative = cytotoxicity” value was 0.587%.

For the compound `CCCCCCC[N+](CC)(CC)CCCCc1ccc(Cl)cc1`, the “activity change, negative = cytotoxicity” value was 8.54% [at 35.3 µM].

For the compound `CC[C@H](c1ccc(O)cc1)[C@@H](CC)c1ccc(O)cc1`, the “activity change, negative = cytotoxicity” value was -16.8% [at 35.3 µM].

`CC[C@@]1(O)C(=O)OCc2c1cc1n(c2=O)Cc2c-1nc1ccccc1c2/C=N/OC(C)(C)C`: the “activity change, negative = cytotoxicity” value was -2.7% [at 35.3 µM].

In the case of `OCCCCCCCCCCCCBr`, the “activity change, negative = cytotoxicity” value was 17.9%.

As for `CCOC(=O)c1nc(C(Cl)(Cl)Cl)n(-c2ccc(Cl)cc2Cl)n1`, the “activity change, negative = cytotoxicity” value was -7.58%.

As to `C1CCCC1`, the “activity change, negative = cytotoxicity” value was 0.794%.

As for `O=Cc1cc(O)ccc1Br`, the “activity change, negative = cytotoxicity” value is 2.35%.

With `CCN(CC)CCNC(=O)c1c(C)[nH]c(/C=C2\C(=O)Nc3ccc(F)cc32)c1C`, the “activity change, negative = cytotoxicity” value is -3.01% [at 35.3 µM].

In the case of `N#CSc1ccc(N)c([N+](=O)[O-])c1`, the “activity change, negative = cytotoxicity” value was -1.2%.

Consider `CCCC/C=C/CCCCO`, for which the “activity change, negative = cytotoxicity” value is -14%.

Regarding `Cc1ccc(O)c2ncccc12`, the “activity change, negative = cytotoxicity” value was -0.404% [at 35.3 µM].

In the case of `c1ccc(CSCc2ccccc2)cc1`, the “activity change, negative = cytotoxicity” value is -3.69%.

With `CC[C@@]1(O)C(=O)OCc2c1cc1n(c2=O)Cc2cc3c(CN(C)C)c(O)ccc3nc2-1`, the “activity change, negative = cytotoxicity” value was 6.12% [at 35.3 µM].

The record behind these values is PubChem BioAssay (Tox21).
